Data: PMC9838217, “Structure of SALL4 zinc finger domain reveals link between AT-rich DNA binding and Okihiro syndrome”
Where a chain is given by its changes, count along the chain named.

Experiments:
Experiment in all cases: HT-SELEX; high values mean tight binding
Conditions in all cases: protein: recombinant; vector His6-GST; dsDNA, one strand shown
SALL4 ZFC4 WT (HT-SELEX) = molecular target: T1, SALL4 ZFC4 WT (HT-SELEX) (Mus musculus, UniProt Q8BX22 870-940)
T1 sequence: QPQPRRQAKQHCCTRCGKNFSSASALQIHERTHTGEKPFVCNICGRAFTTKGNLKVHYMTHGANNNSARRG
Outline: (§1)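 Binding signal is expressed as fold change in each canonical k-mer's read fraction over the initial random library. To obtain it, 1 µg of purified recombinant mouse SALL4 zinc finger cluster 4 (residues 870–940) was incubated for 10 min at room temperature with library DNA (1.5 µg first cycle, 200 ng later cycles) in 100 µl of 10 mM Tris–HCl pH 7.5, 50 mM NaCl, poly(dI-dC) and DTT. Ni2+ bead-captured complexes went through washing, PCR amplification and reselection for up to 6 cycles, in triplicate, before MiSeq sequencing and scanning for 6-mers.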

[1] = molecular target: T2, SALL4 ZFC4 R900W (HT-SELEX) (Mus musculus, UniProt Q8BX22 870-940, R900W)
T2 sequence: T1 sequence with R31W
Outline: as §1

[2] = molecular target: T3, SALL4 ZFC4 G921D (HT-SELEX) (Mus musculus, UniProt Q8BX22 870-940, G921D)
T3 sequence: T1 sequence with G52D
Outline: as §1

| Sequence | binding signal (SALL4 ZFC4 WT (HT-SELEX)) [fold-change vs cycle 0] | binding signal [1] [fold-change vs cycle 0] | binding signal [2] [fold-change vs cycle 0] |
| --- | --- | --- | --- |
| CTCTCC | 0.497 ± 0.0273 | 0.603 ± 0.0441 | 0.672 ± 0.0341 |
| GGTTAC | 0.891 ± 0.0455 | 1.05 ± 0.0396 | 1.01 ± 0.0443 |
| GCGAAA | 0.363 ± 0.0241 | 0.395 ± 0.00888 | 0.534 ± 0.0715 |
| ACATCA | 1.32 ± 0.0619 | 1.42 ± 0.0539 | 1.37 ± 0.0921 |
| GGGTAA | 0.818 ± 0.0379 | 0.955 ± 0.0325 | 0.918 ± 0.0131 |
| AGGACA | 0.769 ± 0.0198 | 0.906 ± 0.0391 | 0.947 ± 0.0205 |
| ATCATC | 1.5 ± 0.034 | 1.56 ± 0.0669 | 1.49 ± 0.0918 |
| ACCACG | 0.351 ± 0.0168 | 0.428 ± 0.0163 | 0.523 ± 0.0453 |
| GCAAAC | 0.54 ± 0.031 | 0.598 ± 0.00737 | 0.718 ± 0.0549 |
| ACTTAG | 1.38 ± 0.0593 | 1.56 ± 0.0417 | 1.42 ± 0.0798 |
| CGTCAA | 0.564 ± 0.0126 | 0.667 ± 0.0148 | 0.765 ± 0.0373 |
| AGAGAT | 1.51 ± 0.0705 | 1.65 ± 0.139 | 1.53 ± 0.135 |
| ATAAGC | 1.34 ± 0.0651 | 1.21 ± 0.0666 | 1.22 ± 0.0552 |
| ACATAG | 1.3 ± 0.0172 | 1.35 ± 0.0801 | 1.34 ± 0.0894 |
| ATAGAG | 1.4 ± 0.0362 | 1.43 ± 0.0403 | 1.38 ± 0.0574 |
| AGGTAT | 1.44 ± 0.0737 | 1.54 ± 0.0608 | 1.47 ± 0.0842 |
| ATGACC | 0.806 ± 0.0726 | 0.891 ± 0.0488 | 0.947 ± 0.065 |
| CTCATA | 1.52 ± 0.0984 | 1.48 ± 0.0543 | 1.41 ± 0.106 |
| ATTTTG | 1.66 ± 0.083 | 1.5 ± 0.0395 | 1.44 ± 0.0553 |
| AATCCA | 1.41 ± 0.0345 | 1.44 ± 0.0422 | 1.37 ± 0.0637 |
| GCAGTA | 0.609 ± 0.0122 | 0.693 ± 0.0275 | 0.766 ± 0.032 |

| Sequence | binding signal (SALL4 ZFC4 WT (HT-SELEX)) [fold-change vs cycle 0] | binding signal [1] [fold-change vs cycle 0] | binding signal [2] [fold-change vs cycle 0] |
| --- | --- | --- | --- |
| TAGCTA | 1.22 ± 0.05 | 1.3 ± 0.064 | 1.29 ± 0.0827 |
| ATAGGG | 0.829 ± 0.0359 | 0.924 ± 0.0323 | 0.954 ± 0.0273 |
| CTGAGC | 0.348 ± 0.00959 | 0.42 ± 0.0161 | 0.535 ± 0.0354 |
| ATAGAC | 1.2 ± 0.024 | 1.29 ± 0.0416 | 1.3 ± 0.09 |
| ACTTAC | 1.44 ± 0.0822 | 1.6 ± 0.106 | 1.47 ± 0.146 |
| AAGTCA | 1.3 ± 0.0493 | 1.46 ± 0.0531 | 1.35 ± 0.0928 |
| ATCCCG | 0.428 ± 0.0246 | 0.4832 ± 0.00274 | 0.574 ± 0.0423 |
| AGCGAG | 0.337 ± 0.0112 | 0.393 ± 0.0228 | 0.519 ± 0.0797 |
| ACAGTG | 0.745 ± 0.062 | 0.869 ± 0.0495 | 0.895 ± 0.0488 |
| ATATTG | 2.19 ± 0.214 | 1.8 ± 0.105 | 1.69 ± 0.149 |
| ATGTGC | 0.53 ± 0.0281 | 0.588 ± 0.00704 | 0.719 ± 0.0265 |
| AGATTG | 1.29 ± 0.0269 | 1.41 ± 0.0315 | 1.38 ± 0.0773 |
| TCATGA | 1.45 ± 0.0979 | 1.54 ± 0.0952 | 1.49 ± 0.115 |
| CCCAGA | 0.431 ± 0.0214 | 0.51 ± 0.0216 | 0.583 ± 0.0525 |
| ATTACG | 1.22 ± 0.102 | 1.27 ± 0.0629 | 1.23 ± 0.0609 |
| GCTTAC | 0.774 ± 0.0137 | 0.852 ± 0.0208 | 0.908 ± 0.0208 |
| CCCATC | 0.471 ± 0.0121 | 0.54 ± 0.0172 | 0.613 ± 0.034 |
| AATGTA | 2.02 ± 0.0563 | 1.99 ± 0.0939 | 1.76 ± 0.157 |
| AGTTAT | 2.81 ± 0.247 | 2.13 ± 0.15 | 1.89 ± 0.186 |
| ACCAAC | 0.731 ± 0.0183 | 0.8162 ± 0.00324 | 0.883 ± 0.0212 |
| GGGTTA | 0.864 ± 0.0423 | 0.939 ± 0.0501 | 0.958 ± 0.0312 |

| Sequence | binding signal (SALL4 ZFC4 WT (HT-SELEX)) [fold-change vs cycle 0] | binding signal [1] [fold-change vs cycle 0] | binding signal [2] [fold-change vs cycle 0] |
| --- | --- | --- | --- |
| ATGAAT | 3.02 ± 0.199 | 2.16 ± 0.113 | 1.92 ± 0.161 |
| AGGTTG | 0.791 ± 0.0234 | 0.894 ± 0.0252 | 0.945 ± 0.0127 |
| TGAGCA | 0.639 ± 0.0443 | 0.737 ± 0.0106 | 0.843 ± 0.0202 |
| CGTTTC | 0.628 ± 0.029 | 0.738 ± 0.0101 | 0.794 ± 0.021 |
| ACAAAT | 1.82 ± 0.0876 | 1.76 ± 0.0787 | 1.61 ± 0.106 |
| AGGCAG | 0.306 ± 0.00652 | 0.366 ± 0.0295 | 0.484 ± 0.0834 |
| ATCGAG | 0.776 ± 0.0249 | 0.873 ± 0.0248 | 0.967 ± 0.0375 |
| GTTTTA | 1.65 ± 0.0877 | 1.66 ± 0.0685 | 1.54 ± 0.113 |
| ACCCCT | 0.522 ± 0.0409 | 0.619 ± 0.0154 | 0.676 ± 0.0257 |
| AGGTGC | 0.324 ± 0.00829 | 0.389 ± 0.0132 | 0.519 ± 0.0738 |
| GATTAA | 2.07 ± 0.127 | 1.99 ± 0.123 | 1.77 ± 0.188 |
| AGGAAG | 0.939 ± 0.0254 | 1.172 ± 0.0114 | 1.11 ± 0.034 |
| AGCATC | 0.703 ± 0.0384 | 0.804 ± 0.0378 | 0.887 ± 0.0448 |
| AGCCTC | 0.316 ± 0.0162 | 0.401 ± 0.0165 | 0.536 ± 0.0409 |
| AACAGA | 1.28 ± 0.057 | 1.41 ± 0.0434 | 1.35 ± 0.0868 |
| AGATCC | 0.821 ± 0.0254 | 0.949 ± 0.0348 | 1.045 ± 0.00383 |
| GTCTAA | 1.16 ± 0.029 | 1.28 ± 0.0593 | 1.27 ± 0.0407 |
| GAAGAA | 1.38 ± 0.0779 | 1.56 ± 0.142 | 1.41 ± 0.156 |
| CAGATG | 0.794 ± 0.0267 | 0.922 ± 0.0206 | 0.959 ± 0.0159 |
| CTGATC | 0.794 ± 0.0362 | 0.948 ± 0.0293 | 1.02 ± 0.0279 |
| GCCTGA | 0.303 ± 0.0278 | 0.386 ± 0.0159 | 0.497 ± 0.0446 |

| Sequence | binding signal (SALL4 ZFC4 WT (HT-SELEX)) [fold-change vs cycle 0] | binding signal [1] [fold-change vs cycle 0] | binding signal [2] [fold-change vs cycle 0] |
| --- | --- | --- | --- |
| AACGGA | 0.714 ± 0.0406 | 0.846 ± 0.0545 | 0.859 ± 0.0492 |
| CTTATC | 1.5 ± 0.0472 | 1.62 ± 0.0833 | 1.44 ± 0.0973 |
| CCTGCA | 0.34 ± 0.0217 | 0.407 ± 0.0271 | 0.515 ± 0.0759 |
| GTGCTA | 0.592 ± 0.0163 | 0.69 ± 0.007 | 0.796 ± 0.0354 |
| ATAGGC | 0.52 ± 0.0405 | 0.585 ± 0.0153 | 0.733 ± 0.0725 |
| AGGTAC | 0.804 ± 0.0355 | 0.942 ± 0.0186 | 0.9735 ± 0.00829 |
| AAATGC | 0.879 ± 0.0146 | 0.918 ± 0.025 | 0.969 ± 0.0401 |
| CGTTGA | 0.664 ± 0.053 | 0.763 ± 0.00493 | 0.839 ± 0.0136 |
| GGGATA | 0.88 ± 0.0566 | 0.967 ± 0.0568 | 0.94 ± 0.0469 |
| GAAATC | 1.25 ± 0.0302 | 1.28 ± 0.0173 | 1.27 ± 0.0773 |
| CATATC | 1.68 ± 0.148 | 1.44 ± 0.0706 | 1.39 ± 0.0818 |
| ATATAG | 2.33 ± 0.245 | 1.9 ± 0.143 | 1.74 ± 0.201 |
| GAGTGA | 0.906 ± 0.0342 | 1.02 ± 0.0645 | 1.05 ± 0.0602 |
| CAGTCG | 0.32 ± 0.0306 | 0.389 ± 0.0206 | 0.497 ± 0.0334 |
| AATCTC | 1.38 ± 0.0549 | 1.5 ± 0.0336 | 1.43 ± 0.0651 |
| ATCTAC | 1.31 ± 0.0255 | 1.41 ± 0.0427 | 1.38 ± 0.0966 |
| ATTGAC | 1.17 ± 0.0362 | 1.31 ± 0.032 | 1.3 ± 0.0284 |
| ACGAAC | 0.667 ± 0.0536 | 0.807 ± 0.0318 | 0.861 ± 0.0438 |
| GTCGTA | 0.571 ± 0.0216 | 0.663 ± 0.0204 | 0.752 ± 0.0439 |
| AGTAAT | 2.39 ± 0.144 | 2.3 ± 0.183 | 1.99 ± 0.219 |
| GATAGC | 0.692 ± 0.0348 | 0.798 ± 0.0237 | 0.8754 ± 0.00393 |
